This is a sample that favours compounds with a hit; in the whole collection about 2.8% have one here.
EP2 modulator = modulates human prostaglandin E2 receptor EP2 signaling; EP2-expressing cells, cAMP HTRF FRET, PGE2 co-stimulation; induction, % at 25 µM; 0.83% of 260,000 active;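 active = compounds whose cAMP rise, as percent of the full-agonist control response, exceeds 60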;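 note: rat C6 glioma line stably carrying human EP2 under a CMV promoter; the protocol text gives 20 µM as final concentration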
NCF1 inh = inhibitors of human p47phox binding; p47phox/p22phox peptide binding, fluorescence polarization, 2 h; inhibition, % at 24.7 µM; P14598; 0.53% of 220,000 active;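 active = inhibition above about 30%, limit read from the data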
HSV augment = increases HSV replication in cells. maximum fold increase. 0.005% of 220,000 active. HSV replication augmentation in cells, fold increase; in the data active = maximum fold increase above about 1.5; tested in PC3 cells
Furin inh = inhibitors of human furin. P09958. purified furin, fluorogenic substrate cleavage. inhibition, % at 20 µM or 30 µM. 0.061% of 220,000 active. AID 463115; in the data active = inhibition above about 25%
PGE2 EP2 inh = EP2 receptor (human) inhibition | inhibition, % at 25 µM | C6 glioma cells expressing human EP2, cAMP TR-FRET; cells stimulated with saturating PGE2 | P43116 | 0.52% of 260,000 active | AID 1422;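 active = percent inhibition above 40 after rounding to a whole number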;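 note: rat C6 glioma host cells with rolipram phosphodiesterase inhibitor present; the protocol text gives 20 µM as final concentration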
Wee1 stabilizer = blocks degradation of human Wee1 kinase. reporter increase, % at 5 µM. HeLa Luc-Wee1K328M stability, luciferase luminescence; 100% = proteasome inhibitor MG132 effect. AID 1321. 1.2% of 220,000 active;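 active = activation above the mean of all tested compounds plus 3 SD, set per screening run, cut at about 8.8% in these data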;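 note: cells exposed to compound for 20 h before luminescence read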
Target sequence (P30291 whole entry K328M): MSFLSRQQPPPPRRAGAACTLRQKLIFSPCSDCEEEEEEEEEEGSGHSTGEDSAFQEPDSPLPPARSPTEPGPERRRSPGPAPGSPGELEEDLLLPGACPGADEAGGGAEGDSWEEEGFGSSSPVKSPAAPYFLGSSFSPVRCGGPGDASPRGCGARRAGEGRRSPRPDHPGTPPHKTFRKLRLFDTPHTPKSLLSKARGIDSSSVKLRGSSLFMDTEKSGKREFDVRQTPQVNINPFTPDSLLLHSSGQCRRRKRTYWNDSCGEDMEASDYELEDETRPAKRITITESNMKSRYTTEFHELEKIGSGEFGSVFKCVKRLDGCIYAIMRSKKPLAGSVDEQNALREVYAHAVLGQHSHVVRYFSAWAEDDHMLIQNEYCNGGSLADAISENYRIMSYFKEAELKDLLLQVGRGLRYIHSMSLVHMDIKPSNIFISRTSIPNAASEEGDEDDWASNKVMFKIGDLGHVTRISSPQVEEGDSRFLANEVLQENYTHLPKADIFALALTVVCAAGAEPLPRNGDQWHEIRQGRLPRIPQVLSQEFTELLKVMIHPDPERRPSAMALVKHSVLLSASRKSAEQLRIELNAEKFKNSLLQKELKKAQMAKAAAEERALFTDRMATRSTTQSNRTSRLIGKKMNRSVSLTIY
Wee1 stab conf = human Wee1 degradation inhibition, confirmation. AID 1410. HeLa Luc-Wee1K328M degradation, luminescence; vehicle 0%, proteasome-blocked wells 100%. shares compounds with Wee1 stabilizer. activation, % at 5 µM. 4% of 1,100 active; in the data active = activation above about 8.9%
Each line names hits and unclear results; the compound was inactive in the other large screens (follow-up assays come after a bar, where shown).

COc1ccc(NC(=S)c2ccc(N(C)C)cc2)cc1	Wee1 stabilizer 13.0 | Wee1 stab conf inactive
O=C1c2ccccc2C(=O)c2c(Nc3ccc(CCO)cc3)ccc(O)c21	none
CCOC(=O)Cn1c(=NC(=O)CSC(C)=O)sc2ccccc21	Wee1 stabilizer 16.3 | Wee1 stab conf inactive
COCCn1c(=O)n(CC(=O)NC23CC4CC(CC(C4)C2)C3)c2cccnc21	none (no result: NCF1 inh, HSV augment, Furin inh, PGE2 EP2 inh, Wee1 stabilizer)
CN(C)c1ccc(-c2nnc(-c3cccs3)o2)cc1	Wee1 stabilizer 15.5 | Wee1 stab conf inactive
CC1CCCCN1C(=O)CSc1nnc(-c2c[nH]c3ccccc23)o1 (centres undefined)	Wee1 stabilizer 12.6 | Wee1 stab conf inactive
Cc1cc(C)nc(NC(=O)c2ccc(COc3ccccc3Cl)cc2)c1	Wee1 stabilizer 14.0 | Wee1 stab conf inactive
Cc1cccc(Nc2c(F)c(F)c(F)c(F)c2C(=O)O)c1	none
Cc1cc(N2CCCCC2)nc(NCc2ccccc2)n1	none
COc1ccc(N2CCC(CNC(=S)Nc3cccc(C)c3)C2)cc1 (centres undefined)	Wee1 stabilizer 11.1 | Wee1 stab conf inactive
CC(C)(C)c1ccc(C(=O)N2CCCC2)s1	none
O=C(N/N=C/c1cn(-c2ccccc2)nc1-c1cccs1)c1ccncc1	none
CC1c2ccsc2CCN1C(=O)NC(=O)c1ccc(Cl)cc1 (centres undefined)	Wee1 stabilizer 14 | Wee1 stab conf inactive
COC(=O)CC1=NN(c2ccc(OC)cc2)C(=O)C1	Wee1 stabilizer 12 | Wee1 stab conf inactive
O=C(CCn1c(=O)oc2ccccc21)N1CCc2c(nc(N3CCCC3)[nH]c2=O)C1	none (no result: NCF1 inh, HSV augment, Furin inh, Wee1 stabilizer)
CCOCCCNC(=S)Nc1ccc(S(N)(=O)=O)cc1	Wee1 stabilizer 13 | Wee1 stab conf inactive
CC(C)n1c(NCCO)nc2ccccc21	Wee1 stabilizer 11 | Wee1 stab conf inactive
CCn1c(SCC(=O)N/N=C(/C)c2ccncc2)nc2ccccc21	Wee1 stabilizer 14.7 | Wee1 stab conf inactive
CCOC(=O)C1CCCN(C(=O)Cn2nc(C(F)(F)F)c3cccn3c2=O)C1 (centres undefined)	none (no result: NCF1 inh, HSV augment, Furin inh, Wee1 stabilizer)
COc1ccc(Br)cc1CNC(=O)CCCc1cn(C)c2ccccc12	Wee1 stabilizer 11 (no result: HSV augment) | Wee1 stab conf inactive
CC(C)C(c1nnnn1C1CCCC1)N1CCN(C2CCCC2)CC1 (centres undefined)	none (no result: NCF1 inh, HSV augment, Furin inh, Wee1 stabilizer)
CCOC(=O)CNC(=O)CSc1nnc(COc2ccccc2C)n1C	none (no result: NCF1 inh, HSV augment, Furin inh, Wee1 stabilizer)
Cc1nnc(SCC(=O)Nc2nccs2)n1C	none (no result: NCF1 inh, HSV augment, Furin inh, Wee1 stabilizer)
O=C(Nc1ncc(Cc2ccccc2)s1)C1CCCO1 (centres undefined)	Wee1 stabilizer 11.0 | Wee1 stab conf inactive
O=C(N/N=C/c1ccc(F)cc1)c1ccccc1	Wee1 stabilizer 11.5 | Wee1 stab conf inactive
CCCc1nn(Cc2ccccn2)c(=O)c2cc3ccsc3n12	none (no result: NCF1 inh, HSV augment, Furin inh, PGE2 EP2 inh, Wee1 stabilizer)
O=C(CN1C(=O)N2CCN=C2c2ccccc21)N1CCCCC1	none (no result: NCF1 inh, HSV augment, Furin inh, Wee1 stabilizer)
COC(=O)C1CCN(C(=O)/C=C/c2ccc(OC)cc2)CC1	Wee1 stabilizer 11 | Wee1 stab conf 10
Cc1cccc(C)c1NC(=O)c1c(-c2ccccc2)noc1C	Wee1 stabilizer 11 | Wee1 stab conf inactive
Cn1c(CCN2CCCCC2)nc2cc([N+](=O)[O-])ccc21	none
CC(=O)c1cc2c(C)c(C(=O)c3ccccc3)oc2cc1O	HSV augment inconclusive, Wee1 stabilizer 12 | Wee1 stab conf inactive
CCOC(=O)C1CCN(C(=O)c2oc3ccc(S(=O)(=O)N4CC(C)CC(C)C4)cc3c2C)CC1 (centres undefined)	Wee1 stabilizer 10.9 | Wee1 stab conf inactive
Cc1nc2scc(-c3cccs3)c2c(=O)o1	none
O=C(C1=NN[C@@H]2C(=O)N(Cc3ccccc3)C(=O)[C@H]12)c1ccc(F)cc1	Wee1 stabilizer 11.0 | Wee1 stab conf inactive
COc1ccc(NC(=O)CO/N=C2\CCCc3nonc32)cc1	none
CCOc1ccc(S(=O)(=O)N(C)c2ccc(OCC(=O)N3c4ccc(C)cc4C4CN(C)CCC43)cc2)cc1 (centres undefined)	Wee1 stabilizer 13 | Wee1 stab conf inactive
O=C(NC1CCCC1)C(c1ccccc1F)N(Cc1ccco1)C(=O)Cc1cccs1 (centres undefined)	none (no result: NCF1 inh, HSV augment, Furin inh, Wee1 stabilizer)
COc1ccc(/C=N/N=C(\N)c2nonc2N)cc1OC	Wee1 stabilizer 11.2 | Wee1 stab conf inactive
O=C(CCSCc1ccccc1F)NCc1cccs1	Wee1 stabilizer 11 | Wee1 stab conf inactive
CCN(CC)CCn1c(NC(=O)c2ccc(C(F)(F)F)cc2)nc2ccccc21	Wee1 stabilizer 12.9 | Wee1 stab conf inactive
Cc1nnc(NC(=O)Cn2cnc3c2c(=O)n(C)c(=O)n3C)s1	Wee1 stabilizer 12 | Wee1 stab conf inactive
Cn1c2c(c(=O)c3ccccc31)CCC(C)(C)O2	Wee1 stabilizer 11 | Wee1 stab conf inactive
Nc1c(C(=O)O)sc2nc(-c3ccccc3)cc(-c3ccccc3)c12	Wee1 stabilizer 11 | Wee1 stab conf inactive
NC(=O)c1nc(-c2ccsc2)nc2c1[nH]c(=O)n2Cc1ccccc1	none (no result: NCF1 inh, HSV augment, Furin inh, Wee1 stabilizer)
CC(=O)N(Cc1ccc(C)cc1)Cc1cc2cccc(C)c2[nH]c1=O	none (no result: NCF1 inh, HSV augment, Furin inh, Wee1 stabilizer)
O=C(Nc1ccc(OC(F)(F)F)cc1)Nc1cccc([N+](=O)[O-])c1	Wee1 stabilizer 16.9 | Wee1 stab conf inactive
Cc1nn(C)cc1C(C(=O)NC1CCCCC1)N(C(=O)Cc1cccs1)c1cccc(F)c1 (centres undefined)	none (no result: NCF1 inh, HSV augment, Furin inh, Wee1 stabilizer)
CCC(OC(=O)C1C2C=CC3(CN(c4ccc(C)cc4C)C(=O)C13)O2)C(=O)NC(C)(C)C (centres undefined)	none (no result: NCF1 inh, HSV augment, Furin inh, Wee1 stabilizer)
Cc1ccccc1OCC(=O)NC(=S)Nc1ccc2c3c(cccc13)CC2	none
CCN(CC)c1c([N+](=O)[O-])c(=O)n(C)c2ccccc12	none
CCOC(=O)COc1nc(-c2ccco2)cc(-c2ccco2)c1C#N	none
CCOC(=O)c1c(-c2ccccc2)oc2ccc(OC(C)=O)cc12	Wee1 stabilizer 13 | Wee1 stab conf inactive
Cc1ccc(NC(=O)c2cncc(Br)c2)c(O)c1	Wee1 stabilizer 12.2 | Wee1 stab conf inactive
Cc1ccc2nc(-c3ccc(NC(=S)NC4CC(C)(C)NC(C)(C)C4)cc3)sc2c1	Wee1 stabilizer 19.9 | Wee1 stab conf inactive
COc1ccc(/C=N/NC(=O)c2ccc3ccccc3c2)cc1OS(=O)(=O)c1ccc(NC(C)=O)cc1	Wee1 stabilizer 14.4 (no result: PGE2 EP2 inh) | Wee1 stab conf 13.0
O=[N+]([O-])c1ccccc1CSc1nc2ccccc2o1	Wee1 stabilizer 44.2 | Wee1 stab conf inactive
FC(F)(F)c1cc(-c2cccs2)nc2nc(N3CCOCC3)sc12	Wee1 stabilizer 12 | Wee1 stab conf inactive
O=C(O)[C@H](Cc1ccccc1)N1C(=O)c2ccccc2C1=O	none (no result: NCF1 inh, HSV augment, Furin inh, Wee1 stabilizer)

Source: PubChem (several laboratories)
